{"source": "PubChem BioAssay (NCATS)", "note": "Some of the results follow. Inconclusive results are not listed. The source made the active and inactive calls. Calls come from the whole dose curve; as a rule, active = well fitted inhibition curve with a large enough effect; inconclusive = small, poorly fitted or top-dose-only effect; inactive = flat fitted curve, though single readings scatter. % is set by controls: 0 for no effect and ±100 for the full control effect; potency is the fitted concentration of half-maximal effect.", "data": [{"tested_on": "NanoLuc luciferase (engineered Oplophorus gracilirostris luciferase)", "experiment": "Biochemical NLuc saturation counterscreen for small molecule modulators of PMP22 gene expression - Nano-Glo assay (AID 1508638)", "settings": "Secreted NLuc enzyme (filtered S16 cell medium), Nano-Glo luminescence; series mostly up to 57.5 µM; activity change, negative = inhibition: at the top concentration", "text": "Assay Provider: Jim Inglese Ph.D. National Center for Advancing Translational Science, National Institutes of Health, Rockville, MD CMT is a heterogeneous group of neurological disorders that affect approximately 1 in 2,500 people. In particular, the most common form of CMT, CMT1A is genetically linked to the duplication of the PMP22 gene which leads to Schwann cell overexpression, thus manifesting itself as a typical case of dose-sensitive diseases. To identify small molecule compounds that can mediate the expression of PMP22 we developed a phenotypic assay screening strategy by utilizing genome editing techniques to construct Schwann cell lines containing novel reporter technology to monitor the transcriptional or translational regulation of PMP22. For high sensitivity we use a bioluminescent reporter system embedded in the 3' UTR of the PMP22 gene (S16(c9) Pmp22-F2sN) to identify compounds that inhibit gene expression. […] We can further discriminate the effect of all transcriptionally active molecules on PMP22 translation or stability with an assay that incorporates a short NLuc peptide (HiBiT) at the C-terminus of expressed PMP22 (S16(f8) PMP22-HiBiT) allowing alpha complementation and luminescence detection of membrane-associated PMP22 protein. These assays were screened against the NCATS Sytravon Library Collection. Miniaturization of these assays to 1536-well plate format for quantitative high throughput screening (qHTS) yielded rich data sets immediately from the qHTS assay (S16(c9) Pmp22-F2sN), when compared with data from a cell viability assay (Cell TiterGlo) to identify compounds that decreased the output signals through cellular toxicity to streamline the selection process of actives for subsequent characterization using the HiBiT assay (S16(f8) PMP22-HiBiT).\nBiochemical Promega Nano-Glo solution NLuc assay PROTOCOL TABLE (format as described by Inglese J, Shamu CE and Guy RK. 2007) SEQUENCE No. (e.g., 1, 2, 3, etc.); PARAMETER (e.g., Cells, Incubation, Reagent, etc.); VALUE and DESCRIPTION. 1. Reagent. Add 2 uL substrate per well into Greiner 1536-well white/solid bottom high base, medium binding plates. 2. Compounds. Library compounds and controls added at 23nL per well, transferred by Pin Tool. 3. Incubation. Incubate plates 5 min at ambient temperature. 4. Reagent. Add 2uL NLuc enzyme solution per well of Greiner 1536-well plates. 5. Incubation. Incubate plates at room temperature for 10 min., protect from light. 6. Detector. FLuc luminescence measured using CCD-based camera (Viewlux). NOTES (numbers refer to Sequence numbers above; values are from representative experiments) 1. Freshly prepared Nano-Glo Luciferase Assay System reagent per Promega instructions, product N1120, and filtered through […]. 4. Enzyme was obtained by filtering media of S16 cells expressing secreted NLuc (Inglese et al. 2014) grown to 80-90% confluency in DMEM High Glucose, No Phenol Red media + 10% heat inactivated FBS + 1% Pen/Strep supplemented media6. Luminescence Read (Fluc): Clear filter; Exposure = 10 sec, Gain = High, Speed = Slow, Binning = 2X 6. Luminescence Read (Nluc): Clear filter; Exposure = 1 sec, Gain = High, Speed = Slow, Binning = 2X REFERENCES: 1. Inglese J, Shamu CE and Guy RK, Reporting data from high throughput screening of small molecule libraries, Nature Chemical Biology, 2007, 3(8): 438-441. doi.org/10.1038/nchembio0807-438 2. Yasgar A, Shinn P, Jadhav A, Auld DS, Michael S, Zheng W, Austin CP, Inglese J and Simeonov A, Compound Management for Quantitative High-Throughput Screening. J. Assoc. Lab. Auto., 2008, 13: 79-89. doi: 10.1016/j.jala.2007.12.004 3. Inglese, J., Dranchak, P., Moran, J. J., Jang, S. W., Srinivasan, R., Santiago, Y., Zhang, L., Guha, R., Martinez, N., MacArthur, R., Cost, G. J., and Svaren, J. (2014) Genome editing-enabled HTS assays expand drug target pathways for Charcot-Marie-tooth disease, ACS Chem Biol 9, 2594-2602.", "values": [{"smiles": "CCCS(=O)(=O)c1ncc(Cl)c(C(=O)Nc2scc(-c3ccccc3)c2C(=O)OCC)n1", "activity change, negative = inhibition": "-5.14% (inactive)"}, {"smiles": "CC(C)(C)c1ccc(C(=O)NCC(c2ccco2)S(=O)(=O)c2ccc(F)cc2)cc1", "note": "(stereo not given)", "activity change, negative = inhibition": "-10.4% (inactive)"}, {"smiles": "Cc1ccc(NC(=O)c2nc(S(=O)(=O)Cc3cccc(C)c3)ncc2Cl)cc1", "activity change, negative = inhibition": "-7.03% (inactive)"}, {"smiles": "CCOC(=O)c1ccc(NC(=O)CSc2nc3c([nH]c4ccccc43)c(=O)n2C)cc1", "activity change, negative = inhibition": "-7.37% (inactive)"}, {"smiles": "CCc1ccc(C2CC(=O)c3c([nH]c(C(=O)OCc4ccc(C)cc4)c3C)C2)cc1", "note": "(stereo not given)", "activity change, negative = inhibition": "-1.46% (inactive)"}, {"smiles": "CCC1=Nc2cc(C(=O)NCCCOC(C)C)ccc2Sc2ccc(C)cc21", "activity change, negative = inhibition": "-4.08% (inactive)"}, {"smiles": "Cc1ccc(OCCSc2nc3ccc(NC(=O)COc4ccc(C)cc4)cc3s2)cc1", "activity change, negative = inhibition": "-1.84% (inactive)"}, {"smiles": "Cc1nnc(SCC(=O)NCc2ccccc2Cl)c2nn(-c3ccccc3)c(C)c12", "activity change, negative = inhibition": "-19.2% (inactive)"}, {"smiles": "CC(=O)N1CCCc2cc(S(=O)(=O)N3CCCC(C(=O)N4CCN(c5cccc(Cl)c5)CC4)C3)ccc21", "note": "(stereo not given)", "activity change, negative = inhibition": "-13% (inactive)"}, {"smiles": "O=C(c1ccc(C(F)(F)F)cc1)N1CCC(c2nc(-c3ccc(S(=O)(=O)N4CCCC4)cc3)no2)CC1", "activity change, negative = inhibition": "-5.18% (inactive)"}, {"smiles": "CCOc1ccc(NC(=O)c2c(NC(=O)Cc3ccccc3)sc3c2CCC(C)C3)cc1", "note": "(stereo not given)", "activity change, negative = inhibition": "-19.8% (inactive)"}, {"smiles": "CCOCCCNC(=O)c1c(NC(=O)c2nc(SC)ncc2Cl)sc2c1CCCC2", "activity change, negative = inhibition": "-16.4% (inactive)"}, {"smiles": "CCCn1c2ccccc2c2cnn(CC(=O)NCC3CCN(Cc4ccc(C)cc4)CC3)c(=O)c21", "activity change, negative = inhibition": "-5.62% (inactive)"}, {"smiles": "COc1ccccc1Nc1c2c(nc3ccc(NC(=O)/C=C/c4cc(OC)c(OC)c(OC)c4)cc13)CCCC2", "Potency": "4.32 µM (active)"}, {"smiles": "Cc1ccc(C)n1-c1nnc(N2CCC(C(=O)NCc3ccccc3Cl)CC2)s1", "activity change, negative = inhibition": "-18.5% (inactive)"}, {"smiles": "CCOC(=O)c1c(C)[nH]c(CCC(=O)NCCCN2CCN(c3cc(C)ccc3C)CC2)c1C", "activity change, negative = inhibition": "-14.1% (inactive)"}, {"smiles": "Cc1cc(OCC(=O)NCC2(N(C)C)CCCCC2)cc(C)c1Cl", "activity change, negative = inhibition": "-4.49% (inactive)"}, {"smiles": "COc1ccc(CCNC(=O)c2cc(=O)c3c(C)cc(C)cc3o2)cc1OC", "Potency": "0.343 µM (active)"}, {"smiles": "Cc1cccc(Nc2cc(C)nc(-n3nc(C)cc3C)n2)c1", "Potency": "6.11 µM (active)"}, {"smiles": "CCOC(=O)c1c(C)[nH]c(CCC(=O)NCCCN2CCN(c3cccc(Cl)c3)CC2)c1C", "activity change, negative = inhibition": "-7.06% (inactive)"}, {"smiles": "Cc1ccc(CCNC(=O)C2CCN(c3nnc(-n4cccc4CNc4ccc(C)cc4)s3)CC2)cc1", "activity change, negative = inhibition": "-9.6% (inactive)"}, {"smiles": "O=C(c1ccc2c(c1)N(Cc1ccc(F)cc1)C(=O)c1ccccc1S2(=O)=O)N1CCN(c2ccccn2)CC1", "Potency": "3.43 µM (active)"}, {"smiles": "COc1ccc(-c2onc(C)c2C)cc1S(=O)(=O)NCC1CCN(Cc2cccc(F)c2)CC1", "activity change, negative = inhibition": "-5.11% (inactive)"}, {"smiles": "CCC1CCCCN1CCCNC(=O)c1cc2c(Cl)nc3ccccc3c2s1", "note": "(stereo not given)", "activity change, negative = inhibition": "-0.443% (inactive)"}, {"smiles": "CCCCOc1ccc(CN2C(=O)C(=O)c3cc(Br)cc(C)c32)cc1OC", "activity change, negative = inhibition": "-8.72% (inactive)"}]}]}
